Drawing on PubChem BioAssay (NCI), this text covers growth for 5 compounds.

Each structure is given as a SMILES string. About 83,000 compounds went through this panel and 20% of them were active in at least one assay; those are over-represented in the sample as a whole.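 Testing used 96-well plates and a 48-hour single-concentration exposure. Example: -40 means 40% of the starting cells died.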 Values without a mark were called inactive. Calls of active or inactive are those of the source. The calls were made as follows: active = growth percent below 10; inactive = the rest.

Among the test systems are BT-549 breast; MDA-MB-435 melanoma; SW-620 colon; MCF7 breast; HCT-116 colon; HCC-2998 colon; KM12 colon.
Common to all, as to test: NCI-60 one-dose screen, 48 h (100 = growth as untreated, 0 = no growth, -100 = all killed)
What all share (conditions): 10 µM

As to `COc1cc(/C=C/c2cc(/C=C/c3ccc(O)c(OC)c3)n(C(=O)Nc3ccccc3Cl)n2)ccc1O`, the growth is -26.4% (active) in the assay with BT-549 breast; 4.08% (active) with MDA-MB-435 melanoma; 6.99% (active) with SW-620 colon; 4.41% (active) with MCF7 breast; 1.16% (active) in the assay with HCT-116 colon; 2.83% (active) in the assay on HCC-2998 colon. Moreover, in the assay on KM12 colon, the growth is 0.0939% (active).

With `O=C(CCl)Oc1ccc(OC(=O)CCl)cc1`, the growth with BT-549 breast is 46.9%; in the assay with MDA-MB-435 melanoma it was 85.3%; in the assay with SW-620 colon it was 89.8%; in the assay on MCF7 breast, 77.9%; with HCT-116 colon, 94.5%; in the assay with HCC-2998 colon it was 109%. In the assay with KM12 colon, the growth is 83.7%.

In the case of `c1ccc(CCCCc2ccc3ccccc3n2)cc1`, the growth was 102% in the assay with BT-549 breast; 108% in the assay with MDA-MB-435 melanoma; 102% with SW-620 colon; 108% with MCF7 breast; 96% in the assay on HCT-116 colon; 92.9% in the assay on HCC-2998 colon. The growth in the assay on KM12 colon was 106%.

As for `C/C(=N\O)c1ccc(NC(=O)CSc2nnc(-c3ccccc3)n2-c2ccccc2)cc1`, the growth in the assay with MDA-MB-435 melanoma is 100%; in the assay on SW-620 colon, 83.1%; in the assay with MCF7 breast it was 104%; in the assay with HCT-116 colon it was 28.6%; in the assay with HCC-2998 colon, 91.1%; with KM12 colon it was 73.3%.

Regarding `COc1cc(N)c2ncccc2c1SC`, the growth is 102% in the assay on BT-549 breast; 110% in the assay with MDA-MB-435 melanoma; 104% in the assay with SW-620 colon; 104% in the assay on MCF7 breast; 99.3% with HCT-116 colon; 102% with HCC-2998 colon. Further, the growth in the assay with KM12 colon was 102%.
